For 88 compounds, inhibition results are on record in PubChem BioAssay AID725 (NMMLSC, 2007).

Screen size: about 1,300 compounds; fewer than 10 were called active. A selection follows. Unmarked numbers belong to inactive results. How the calls were made is not given here.

For this assay, the target named is N-formyl peptide receptor 2 (Homo sapiens) (UniProt P25090). The experiment in a line: FPRL1 fluorescent ligand binding inhibitors, primary screen, selectivity assay for FPR ligand SAR project, cell-based, flow cytometry, HTS counterscreen (AID 725). The following applies: FPRL1-expressing cells, stronger effect = higher value, concentration not given here.
N-formyl peptide receptor 2 (Homo sapiens), sequence (P25090 whole entry, looked up): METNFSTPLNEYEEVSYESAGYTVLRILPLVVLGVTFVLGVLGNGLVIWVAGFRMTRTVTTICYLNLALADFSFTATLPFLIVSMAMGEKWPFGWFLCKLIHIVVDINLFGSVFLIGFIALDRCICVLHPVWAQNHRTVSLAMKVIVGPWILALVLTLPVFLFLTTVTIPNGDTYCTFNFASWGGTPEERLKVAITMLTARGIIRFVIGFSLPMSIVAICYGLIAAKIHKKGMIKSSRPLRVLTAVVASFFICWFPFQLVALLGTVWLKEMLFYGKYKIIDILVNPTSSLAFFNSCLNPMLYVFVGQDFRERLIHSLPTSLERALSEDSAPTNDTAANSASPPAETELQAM
For the compound `Cc1cccc(C(=O)N2c3ncnn3C(c3ccccc3)CC2c2ccccc2)c1` (stereo not drawn), the inhibition was -15.7%. Take `CCOC(=O)c1c(NC(=O)c2ccccc2)sc2c1CCC(C)C2` (stereo not drawn): the inhibition was -3.5%. Next, `NC(=O)c1c(NC(=O)C2CC3CCC2C3)sc2c1CCCC2` (stereo not drawn): 9%; `CCc1ccc(Oc2c(C(F)(F)F)oc3cc(OCC(=O)OC4CCCCC4)ccc3c2=O)cc1`: 1.4%. Next, `COc1ccccc1NC(=O)CSc1nncn2c1cc1occc12`: 34.6% (active). The figure for `O=C1C(=O)N(Cc2cccnc2)C(c2ccc(F)cc2)/C1=C(\O)c1ccccc1` (stereo not drawn) is 6.7%; for `COC(=O)c1c(NC(=O)c2ccc(Cl)c(Cl)c2)sc2c1CCCC2` it is -2.7%; for `COC(=O)c1c(NC(=O)c2ccc(F)cc2)sc(C)c1C` it is -4.9%. Take `CCc1cc2c(=O)c(-c3nc4ccccc4s3)c(C)oc2c(CN2CCCCC2)c1O`: the inhibition is -7.2%. As to `Cc1ccc(OC(=O)c2ccc(N3C(=O)c4cccc(N)c4C3=O)cc2)cc1C`, the inhibition is -3.5%. Next, `COc1ccc(C2/C(=C(\O)c3ccc(C)cc3)C(=O)C(=O)N2CCN2CCOCC2)c(OC)c1` (stereo not drawn): -7%.

As to `COC(=O)c1c(NC(=O)c2cc(OC)c(OC)c(OC)c2)sc(C)c1C`, the inhibition was -10.3%. Regarding `Cc1sc(NC(=O)C2C3CCC(O3)C2C(=O)O)c(C(N)=O)c1-c1ccc(C(C)C)cc1` (stereo not drawn), the inhibition was -4.5%. The figure for `Cc1cccc(N2C(=O)CSC2c2cccc(F)c2)c1` (stereo not drawn) is -31.8%. The figure for `CCOC(=O)c1sc(N2C(=O)C(=O)/C(=C(/O)c3ccccc3)C2c2ccc(O)c(OC)c2)nc1C` (stereo not drawn) is 0.2%; for `CCCCn1c(=O)c2c(nc3n2CCN3Cc2ccco2)n(C)c1=O` it is -0.5%; for `Cc1ccc(C2CC(c3ccccc3)n3ncnc3N2C(=O)c2ccccc2)cc1` (stereo not drawn) it is -21.4%. Regarding `Cc1cc(=O)n2[nH]cc(C(=O)O)c2n1`, the inhibition was -16.5%.

As to `CCCCn1c(=O)c2oc3ccccc3c2n(Cc2ccccc2F)c1=O`, the inhibition was -2.7%.

In the case of `O=C(Nc1cccc(C(=O)N(Cc2ccccc2)Cc2ccccc2)c1)[C@@H]1[C@H]2C[C@H]3[C@@H]1C(=O)O[C@H]3C2`, the inhibition was 3.8%. As for `CCC(=O)N1c2ccccc2CC1C(=O)N1CCN(CC)CC1` (stereo not drawn), the inhibition is 5.1%. The figure for `CCOC(=O)c1c(NC(=O)c2ccccc2OCC)sc2c1CCCC2` is -11.3%; for `CC(C)n1c(=O)c2oc3ccccc3c2n(Cc2ccccc2F)c1=O` it is 11.7%; for `CCc1cccc(C)c1NC(=S)N(Cc1ccco1)C(C)c1cccs1` (stereo not drawn) it is -5.9%. For the compound `CCc1c(C)nc2c(-c3ccc(OC)c(OC)c3)c(C)[nH]n2c1=O`, the inhibition was -1.3%. For `C=CCN1C(=O)C2C(c3ccccc3)C=CC(c3ccccc3)C2C1=O` (stereo not drawn), the inhibition is -6.2%. Next, `CCN1C(=O)C(=C2CCCC2)N(CC)C1=O`: 8%; `C=CCOc1ccccc1/C=C1/C(=O)NN(c2ccc(C)c(Cl)c2)C1=O`: -5.7%. `CN1C(=O)c2ccccc2C(C(=O)N2CCCCC2)C1c1cccs1` (stereo not drawn): the inhibition was -3.9%.

`CC(C)c1ccc(C2/C(=C(\O)c3ccc(F)cc3)C(=O)C(=O)N2CCN2CCOCC2)cc1` (stereo not drawn): the inhibition was 5.6%. For `O=c1c(-c2cccc(Cl)c2)c(C(F)(F)F)oc2c(CN3CCOCC3)c(O)ccc12`, the inhibition is 3.4%. Next, `CCOc1ccc(C2/C(=C(/O)c3ccccc3)C(=O)C(=O)N2CC(C)O)cc1` (stereo not drawn): -1.6%; `CCOC(=O)c1c(NC(=O)c2ccc(OC)cc2)sc(C)c1C`: -3.8%; `CC(C)c1ccc(C2/C(=C(\O)c3ccccc3)C(=O)C(=O)N2c2nc3ccccc3s2)cc1` (stereo not drawn): 0%. Next, `O=C1C(=O)N(c2cccc(C(F)(F)F)c2)C(c2ccccc2[N+](=O)[O-])/C1=C(\O)c1ccccc1` (stereo not drawn): -1.4%; `Cc1ccc(/C(O)=C2\C(=O)C(=O)N(CCN3CCOCC3)C2c2cccs2)cc1` (stereo not drawn): -5.9%; `Cc1onc(-c2c(Cl)cccc2Cl)c1C(=O)N1CCCCCC1`: -6.1%. As to `Cc1ccc(C2/C(=C(\O)c3ccc(F)cc3)C(=O)C(=O)N2CCN2CCOCC2)o1` (stereo not drawn), the inhibition was 5.6%.

With `COC(=O)c1c(NC(=O)c2cccc(Cl)c2)sc2c1CCCC2`, the inhibition was 4.4%. The figure for `O=C1C(=O)N(c2ccc(Br)cc2)C(c2ccc(Br)cc2)/C1=C(/O)c1ccccc1` (stereo not drawn) is 0.2%. Next, `CC(C)c1ccc(CN(Cc2ccco2)C(=O)c2ccc(F)cc2)cc1`: -3.3%; `CN1C(=O)c2ccccc2C(C(=O)N2CCCC2)C1c1cccs1` (stereo not drawn): -3%.

Turning to `CN1CCC2(CC1)N=C(c1ccccc1)C(=S)N2C(=O)c1ccc(Cl)cc1`, the inhibition was -2%. Next, `Cc1ccc(F)cc1N1C(=O)CSC1c1ccc(Br)cc1` (stereo not drawn): 1.5%.

Take `O=C1C(=O)N(CCCN2CCOCC2)C(c2ccc(Cl)cc2)/C1=C(\O)c1ccccc1` (stereo not drawn): the inhibition was 6.2%. Next, `CC(c1cccs1)N(Cc1ccco1)C(=S)Nc1ccccc1Cl` (stereo not drawn): 10.4%; `CCc1nn(Cc2ccccc2F)c(=O)c2cc3cc(C)ccc3n12`: -0.2%. The figure for `Cc1cccc(C(=O)N(Cc2ccco2)Cc2ccccc2F)c1` is 14.7%; for `CCc1c(C)sc(NC(=O)C2C3C=CC(C3)C2C(=O)O)c1C(=O)OC(C)C` (stereo not drawn) it is -6%; for `COc1ccc(C2C(C(=O)c3ccco3)=C(O)C(=O)N2c2nnc(C)s2)cc1OC` (stereo not drawn) it is 1.1%. On to `O=C(c1ccc(F)cc1)N(Cc1ccco1)Cc1ccccc1Cl`, for which the inhibition was -1.7%. Next, `Cc1ccc(/C(O)=C2\C(=O)C(=O)N(c3nnc(C)s3)C2c2ccc(Cl)cc2)cc1` (stereo not drawn): -9.8%; `CCOC(=O)c1c(NC(=O)c2cccc(Cl)c2)sc2c1CCCC2`: 3.1%; `CCOC(=O)c1cc(C(C)C)sc1NC(=O)CCCC(=O)O`: -4.7%. As to `Cc1onc(-c2ccccc2Cl)c1C(=O)NC1CCCCC1`, the inhibition was 4.7%.

As to `CCOC(=O)c1c(CC(C)C)csc1NC(=O)c1ccccc1F`, the inhibition was -1.5%. Take `COc1ccccc1-c1c(C)oc2c(CN3CCCCC3C)c(O)ccc2c1=O` (stereo not drawn): the inhibition is -3.9%. On to `CCOC(=O)c1oc2cc(OCc3ccc(F)cc3)ccc2c(=O)c1-c1ccccc1OC`, for which the inhibition was 1.2%. As to `COC(=O)c1c[nH]n2c(=O)c(C(C)C)c(C)nc12`, the inhibition was -13.8%.

For the compound `O=C(CSc1nnc(-c2ccco2)o1)c1cccc2ccccc12`, the inhibition was -5.2%.

As for `CCOC(=O)c1c(NC(=O)c2ccccc2C(=O)O)sc(C)c1C`, the inhibition was -6.4%. The figure for `O=C1C(=O)N(CCN2CCOCC2)C(c2ccco2)/C1=C(\O)c1ccc(F)cc1` (stereo not drawn) is 5.5%; for `O=C1C(=O)N(CCc2c[nH]c3ccccc23)C(c2cccnc2)/C1=C(/O)c1ccc(Cl)cc1` (stereo not drawn) it is -0.1%.

As for `O=C(CCCC(=O)c1ccccc1)Nc1cc(F)ccc1F`, the inhibition was -27.4%. On to `COCCCN1C(=O)C(=O)/C(=C(/O)c2ccccc2)C1c1ccc(Br)cc1` (stereo not drawn), for which the inhibition is 3.8%. Next, `Cc1cc(C)n(Cc2c(C(=O)N3CCC(C)CC3)noc2C)n1`: 18.2%; `CCOC(=O)c1c(NC(=O)C2C3CCC(O3)C2C(=O)O)sc2c1CCC(CC)C2` (stereo not drawn): 0.3%; `CCCCCCN1C(=O)C(=O)/C(=C(\O)c2ccccc2)C1c1ccc(C(C)C)cc1` (stereo not drawn): -2.5%. Next, `COc1cccc(Cn2c(=S)[nH]c3c(oc4ccccc43)c2=O)c1`: 3%; `Cc1ccc(C(=O)O)cc1NC(=O)C1C2CCC(C2)C1C(=O)O` (stereo not drawn): 3.8%; `CC(C)CCN(Cc1ccco1)C(=O)c1noc2c1CCCC2`: -3%. The figure for `O=C(c1ccccc1F)N1c2ncnn2C2(CCCCC2)[C@@H]2CCCC[C@@H]21` is 2.4%; for `C=CCN1C(=O)C2(/C(=C(/O)c3ccc(C)cc3)C(=O)C(=O)N2CC2CCCO2)c2ccccc21` (stereo not drawn) it is 0.9%; for `Cc1cc(C)cc(N2C(=O)CSC2c2c(F)cccc2Cl)c1` (stereo not drawn) it is -8.8%.

`CCOC(=O)c1c(NC(=O)c2ccccc2C)sc2c1CCC(CC)C2` (stereo not drawn): the inhibition was -9.3%. The figure for `COCCN1C(=O)C(=O)/C(=C(/O)c2ccccc2)C1c1ccc(C(C)C)cc1` (stereo not drawn) is 3.7%; for `COc1ccc(OC)c(C(=O)CC2(O)C(=O)N(C)c3ccccc32)c1` (stereo not drawn) it is 1.1%.

As for `O=C1C(=O)N(c2ccccn2)C(c2cccnc2)/C1=C(/O)c1ccccc1` (stereo not drawn), the inhibition is 4.3%. As to `CCOC(=O)Cc1c(C)nc2c(C#N)c(C)[nH]n2c1=O`, the inhibition is 5.1%. Consider `COc1cccc(NC(=O)C2CCC(=O)N2S(=O)(=O)c2ccccc2)c1` (stereo not drawn), for which the inhibition was -2.9%. On to `CCOc1ccc(/C(O)=C2\C(=O)C(=O)N(c3nnc(C)s3)C2c2ccc(Br)cc2)cc1` (stereo not drawn), for which the inhibition was 1.9%. Next, `COc1ccccc1C1SCCN1S(=O)(=O)c1ccc(F)cc1` (stereo not drawn): 11.3%. Next, `COc1ccc(C2SCC(=O)N2c2ccccc2)cc1` (stereo not drawn): 0%. Consider `O=C(O)CCN1C(=O)C(=O)/C(=C(/O)c2ccccc2)C1c1ccccc1[N+](=O)[O-]` (stereo not drawn), for which the inhibition is 1.1%. Consider `CCOC(=O)C1=C(C)N(c2ccc(C)c(C)c2)C(=O)/C1=C\c1ccccc1OC`, for which the inhibition was -8.1%.

Consider `CCCOc1ccc(C2C(C(=O)c3cc4ccccc4o3)=C(O)C(=O)N2CCN(C)C)cc1` (stereo not drawn), for which the inhibition was -0.2%. Next, `COc1ccc(CN2CCc3c(c(=O)n4ncc(C(=O)O)c4n3C)C2)cc1`: -3.9%; `COc1ccc(OC)c(C2SCCN2S(=O)(=O)c2ccc(C)cc2)c1` (stereo not drawn): 6.1%.
